# ANO1 block: inhibitors of mouse TMEM16A calcium-activated chloride channel. Q8BHY3. HEK293 TMEM16A/YFP iodide influx fluorescence, ionomycin. normalized B-score (activity score, 25-100; higher = stronger inhibition) at 10 µM. 310,000 tested, 1.2% active. AID 588511;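 active = ratio plate-corrected score three or more library SD toward inhibition, starting fluorescence score within five deviations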;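 also: score derived from kinetic fluorescence span divided by baseline fluorescence per well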
# CHT block: inhibitors of human choline transporter CHT; CHT-expressing cells, membrane potential dye, choline response; hits give low values; B-score at 10 µM; 310,000 tested, 0.86% active; AID 488975;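 active = B-score over 3 SD under the library average, and starting fluorescence ratio not unusually high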;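 also: choline stimulus applied at its EC90 after an EC20 pre-addition; B-score computed on integrated fluorescence ratio after choline addition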
# PHOSPHO1 block: PHOSPHO1 (human) inhibition | Q8TCT1 | recombinant PHOSPHO1, absorbance phosphatase assay | inhibition, % at 13.3 µM | 290,000 tested, 1.1% active | AID 1565; in the data active = inhibition above about 60%
# Target sequence (Q8TCT1 whole entry, looked up): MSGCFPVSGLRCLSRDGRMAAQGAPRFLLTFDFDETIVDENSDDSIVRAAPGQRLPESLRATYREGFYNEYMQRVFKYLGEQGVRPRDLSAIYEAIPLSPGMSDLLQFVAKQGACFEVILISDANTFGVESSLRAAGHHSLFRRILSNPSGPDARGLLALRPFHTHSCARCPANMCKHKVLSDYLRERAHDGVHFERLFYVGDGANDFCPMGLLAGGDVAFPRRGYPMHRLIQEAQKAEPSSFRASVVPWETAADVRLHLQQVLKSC
# HDAC3 inh: human HDAC3 inhibition; O15379; recombinant HDAC3, fluorogenic peptide/trypsin coupled, fluorescence; inhibition, % at 8.3 µM; 320,000 tested, 0.15% active; in the data active = inhibition above about 26%, passing the limit was not always enough
# TMEM16A act: activates or potentiates the mouse TMEM16A chloride channel | Q8BHY3 | HEK293 TMEM16A/YFP-H148Q/I152L, iodide quench fluorescence; hits give low values | B-score at 10 µM | 340,000 tested, 0.3% active | AID 623877;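 active = fluorescence-ratio B-score plate-corrected deviation score at least 3 library SD below zero, with starting fluorescence score within 5 deviations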;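 also: channel opened by trigger with iodide after compound preincubation; score built on the fluorescence ratio of max minus min over baseline; more negative score means more quench and so TMEM16A activation or potentiation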
# CHT allo act: allosterically activates the human high affinity choline transporter; CHT-expressing cells, membrane potential dye, choline EC20; hits give high values; LV-AA mutant CHT in HEK293 cells; 310,000 tested, 0.49% active; Q9GZV3; AID 488977; B-score at 10 µM;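 active = initial fluorescence not abnormally high and integrated response B-score, plate-corrected, over 3 SD above library mean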
# Numbers without * were called inactive; i = inactive; · = no result given. The list is not random: actives were taken first. Their share in the collection is about 3.2%.
SMILES,ANO1 block,CHT block,PHOSPHO1 block,HDAC3 inh,TMEM16A act,CHT allo act
Cc1nc(NCc2ccccc2)sc1C(=O)Nc1ccccc1,i,i,68*,2,i,i
O=C(CN1CCC2(CC1)OCCO2)c1c[nH]c2ccccc12,i,i,4,7,·,i
O=C(Nc1ccc(Cl)c(S(=O)(=O)N2CCOCC2)c1)c1ccc(OCC2CCCO2)cc1 (stereo not drawn),100*,i,-2,2,i,i
COc1ccc(S(=O)(=O)N2CCCCCC2)cc1C(=O)N(C)Cc1ccc(Cl)cc1Cl,i,i,·,4,-22*,i
NC(=O)c1cc(S(=O)(=O)NCc2ccc(F)cc2)cs1,i,i,48,-12,-14*,i
COc1ccc(-n2nnnc2Sc2ccc(S(=O)(=O)N3CCOCC3)cn2)cc1,i,i,85*,-1,i,i
COC(=O)c1ccc(NC(=O)CSc2nc(=O)cc(N)n2-c2ccccc2)cc1,i,i,-17,4,i,i
Cc1c(-c2c(C#N)c(N)nc3c2CCCCCC3)cnn1C,i,i,6,-1,i,i
CC1(C)C([N+](=O)[O-])C(c2ccc(F)cc2)NC(c2ccc(F)cc2)C1[N+](=O)[O-] (stereo not drawn),i,i,25,11,i,i
Cc1cccc(C)c1OCc1nnc2c3cnn(C)c3ncn12,i,i,-20,-2,i,i
CC1=C(C(=O)OCC(C)C)C(c2cccs2)NC(=S)N1 (stereo not drawn),i,i,-12,5,i,i
NS(=O)(=O)c1ccc(N/C=C/C(=O)c2ccc(Br)cc2)cc1,i,i,3,0,i,i
CCn1c(-c2cc(-c3ccccc3)sc2N)n[nH]c1=S,i,i,77*,6,i,i
CC(C)(C)c1cc(-c2csc(Nc3ccccc3)[n+]2Cc2ccc(C(=O)O)cc2)cc(C(C)(C)C)c1O,100*,i,-21,0,i,i
CCN(CC)CCNc1nc(-n2nc(C)cc2C)nc2sc3c(c12)CC(C)(C)OC3,i,i,24,4,i,i
COC(=O)C1=C(C)N(Cc2ccccc2)C(=NCc2ccccc2)N[C@H]1c1ccccc1,·,·,·,0,i,·
Cc1cc(C)c(C#N)c(N2CCCC2)n1,i,i,14,-6,i,i
Cc1ccccc1OCC(=O)Nc1ccc(NC(=O)c2ccco2)cc1,i,i,67*,-2,i,i
Cc1nc(Nc2ccc(S(N)(=O)=O)cc2)sc1C(=O)Nc1ccccc1,i,i,27,13,-8.9*,i
Cc1ccc(C2/C(=C(/O)c3ccccc3)C(=O)C(=O)N2CCN2CCOCC2)o1 (stereo not drawn),i,i,76*,14,i,i
Cc1nn(C)c(C(=O)NNC(=S)Nc2ccc(F)cc2)c1[N+](=O)[O-],i,i,57,-1,i,i
CCOC(=O)c1sc2cc([N+](=O)[O-])cc(SCC(=O)OC)c2c1N,i,i,99*,1,i,i
CN(CC(=O)Nc1cccc(F)c1)C(=O)c1ccc(OCc2cn3ccccc3n2)cc1,·,·,·,-1,i,·
COC(=O)CC1(c2cccc3ccccc23)C(=O)c2ccccc2C1=O,i,i,4,-4,i,i
CCOC(=O)C(Sc1nn(C)c(=S)s1)C(C)=O (stereo not drawn),i,i,97*,12,i,i
SMILES,ANO1 block,CHT block,PHOSPHO1 block,HDAC3 inh,TMEM16A act,CHT allo act
COc1ccc(/C=N/NC(=O)c2ccc(Cl)cc2)cc1Cn1cc(Cl)cn1,i,i,-5,-6,i,i
COc1ccc(/C=C(\NC(=O)c2ccccc2)C(=O)N/N=C/c2ccncc2)cc1,i,i,65*,9,i,i
CC(Sc1nc2ccccc2o1)C(=O)O (stereo not drawn),i,i,76*,13,·,i
O=C1C[C@@H]2c3c(cccc3CN1Cc1ccc(Cl)cc1)C[C@@H](O)[C@H]2O,·,·,·,·,i,·
O=c1/c(=C\c2cc([N+](=O)[O-])cc([N+](=O)[O-])c2O)sc2nc3ccccc3n12,i,i,67*,8,i,i
Cc1ccccc1NC(=O)C1c2cccc[n+]2CC(=O)N1c1c(C)cccc1C (stereo not drawn),i,i,95*,19,i,i
CC1(c2ccc(Cl)c(Cl)c2)NC(=S)N2C1NC(=S)N2c1ccccc1 (stereo not drawn),i,i,89*,-1,i,i
COc1cc(C(=O)NNC(=S)NC(=O)c2ccc(Cl)cc2)cc(OC)c1OC,i,i,69*,-3,i,i
COc1ccc(C(=O)NC(=S)NCc2ccccc2)cc1,i,i,62*,3,i,i
O=C(N/N=C/c1ccccn1)c1cc(-c2ccccc2Cl)n[nH]1,i,i,7,9,i,i
CCOC(=O)c1c(C)[nH]c(C)c1S(=O)(=O)NC(CC)CN1CCOCC1 (stereo not drawn),i,i,65*,-10,i,i
CCCCNS(=O)(=O)c1ccc2nc(SCC(=O)Nc3sccc3C#N)[nH]c2c1,100*,i,14,5,i,i
O=C(NCC1CCCO1)C1CCCN1C(=O)Nc1ccc(Cl)cc1 (stereo not drawn),i,i,60*,0,i,i
O=[N+]([O-])c1ccc(N/N=C\c2ccccc2OCc2ccccc2)cc1,i,i,-6,0,i,i
CC12CC3CC(C)(C1)CC(C(=O)NC1=NCCS1)(C3)C2,i,i,7,-3,i,i
O=[N+]([O-])c1ccc(Sc2cccc3cccnc23)c([N+](=O)[O-])c1,i,i,87*,-1,i,i
Nc1ccccc1NC(=O)c1ccccc1N,i,i,23,20,i,i
COc1ccc(Cn2nnnc2CN2CCOCC2)cc1,i,i,4,2,i,i
CCCNC(=O)COc1coc(CN2CCN(c3ccccc3)CC2)cc1=O,i,i,41,0,i,i
CC(C)(C)OC(=O)NCCCC[C@H](NC(=O)c1nc[nH]c1C(=O)NCC(=O)OCc1ccccc1)C(=O)OC(C)(C)C,i,i,-2,-1,i,i
COC(=O)c1c(NC(=O)CCc2ccc(C)o2)sc(C)c1C,100*,i,-44,16,i,i
CCOC(=O)c1sc(NC(=O)CSc2nc3c(c(-c4ccc(OC)cc4)c2C#N)CCCC3)c(C#N)c1C,i,i,20,-4,i,i
Cc1cc(C)cc(-n2c(C)cc(/C=N/NC(=O)CN(c3c(C)cccc3C)S(C)(=O)=O)c2C)c1,i,i,-1,·,i,i
Cc1ccc(NC(=O)COC(=O)c2cc(Cl)ccc2Cl)c(Br)c1,i,i,0,-2,i,i

# Assay outcomes: PubChem BioAssay, several laboratories
